Rows were chosen to be rich in hits. Some 1.3% of all compounds tested hit in one or more screens of this group.
RTF Ca sens act = cardiac RTF calcium sensitization; P19429+P45379; IANBD-labeled TnC RTF fluorescence at EC20 calcium; 0% EC20 calcium, 100% full calcium; activation, % at 7.2 µM; actives 0.24% (n = 340,000);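 active means activation above the mean over all tested compounds plus 3 SD, cut at about 30% in these data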;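 further: rise in fluorescence read as greater calcium sensitivity of cardiac thin filaments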
LANA-H2A inh = blocks KSHV LANA binding to histone H2A/H2B; Q9QR71; cell-free LANA-H2A/H2B peptide, fluorescence polarization; actives 0.6% (n = 320,000); inhibition, % (concentration not given with the values); in the data active means inhibition mostly above about 10%, no sharp cut-off; inactive means mostly below about 6.7%
RTF Ca sens inh = cardiac RTF calcium desensitization; AID 493244; inhibition, % at 7.15 µM; actives 0.12% (n = 340,000); P19429+P45379; IANBD-labeled cardiac RTF, Ca2+ fluorescence;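 active means inhibition above the mean inhibition of all tested compounds plus 3 SD, cut at about 17% in these data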;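 further: assay run at fixed EC70 calcium of 1.6 mM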
C-LANA FP = inhibitors of KSHV LANA C-terminal domain DNA binding; MBP-C-LANA/FAM-LBS DNA binding, fluorescence polarization; inhibition, % at 9 µM; actives 0.078% (n = 340,000); AID 504423;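 active means highest replicate inhibition at or above 60% at 9 µM, even if other replicates fall short; inactive means all replicates below 60% inhibition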;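 further: 0% = neutral control wells and 100% = 4 µM acridine orange control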
eLon inh = inhibits E. coli Lon protease | P0A9M0 | purified E. coli Lon protease, fluorescence polarization | inhibition, % at 7.94 µM | actives 0.42% (n = 360,000) | AID 602123; in the data active means inhibition above about 13%, passing the limit was not always enough;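 further: 0% = enzyme with probe and DMSO and 100% = no enzyme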
Keap1-Nrf2 PPI = Keap1-Nrf2 (human) interaction inhibition | AID 504523 | actives 0.15% (n = 340,000) | inhibition, % at 9.4 µM | Keap1 Kelch-Nrf2 peptide fluorescence polarization, 1536-well; in the data active means inhibition above about 12%;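 further: human Keap1 Kelch domain with fluorescein labeled Nrf2 9mer peptide probe; 0% = neutral control wells and 100% = peptide positive control; higher means more block of Keap1 binding to Nrf2 peptide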
Numbers without * were called inactive.

Results for CN(C(=O)c1ccc2c(c1)OCO2)C1(C)CCS(=O)(=O)C1 (stereo unspecified) ?
RTF Ca sens act: 10; LANA-H2A inh: 14*; RTF Ca sens inh: 1; C-LANA FP: 1; eLon inh: -6; Keap1-Nrf2 PPI: 1

What do the screens show for `CC1(C)NC(C(=O)O)Cc2c1[nH]c1ccccc21` (stereo unspecified)?
RTF Ca sens act: -1; LANA-H2A inh: 7.0*; RTF Ca sens inh: 2; C-LANA FP: 0; eLon inh: -4; Keap1-Nrf2 PPI: -1

Results for Cc1ccc(/C=N/N=C/c2ccc(C)cc2)cc1 ?
RTF Ca sens act: 3; LANA-H2A inh: 4; RTF Ca sens inh: -13; C-LANA FP: 2; eLon inh: -11; Keap1-Nrf2 PPI: -1

How did COc1ccc(CN(C)C(=O)c2cccc(S(=O)(=O)N3CCc4ccccc43)c2)c(OC)c1 do in these assays?
RTF Ca sens act: -1; LANA-H2A inh: -10; RTF Ca sens inh: 1; C-LANA FP: 0; eLon inh: -9; Keap1-Nrf2 PPI: 6

Results for CC(=O)NC12CC3CC(C1)CC(C(=O)N1CCN(S(=O)(=O)c4cccc([N+](=O)[O-])c4)CC1)(C3)C2 ?
RTF Ca sens act: -2; RTF Ca sens inh: -4; C-LANA FP: -1; eLon inh: -7; Keap1-Nrf2 PPI: 2

Results for NC(=O)c1c(NC(=O)c2ccccc2)sc2c1CCN(Cc1ccccc1)C2 ?
RTF Ca sens act: 49*; LANA-H2A inh: 7; RTF Ca sens inh: -34; C-LANA FP: 4; eLon inh: -169; Keap1-Nrf2 PPI: -17

Results for O=C(Nc1ccccc1Cl)c1cccc(NC(=O)c2cccs2)c1 ?
RTF Ca sens act: 8; LANA-H2A inh: 38*; RTF Ca sens inh: -1; C-LANA FP: -1; eLon inh: -2; Keap1-Nrf2 PPI: -4

How did CC(=O)c1cc2c(s1)-c1cc(F)ccc1OC2 do in these assays?
RTF Ca sens act: -6; LANA-H2A inh: 2; RTF Ca sens inh: -4; C-LANA FP: -1; eLon inh: 4; Keap1-Nrf2 PPI: -6

How did CC1(C)CC(=O)C=C(NNC(=O)c2cccnc2)C1 do in these assays?
LANA-H2A inh: 2; eLon inh: 31

How did Cc1cccc(NC(=O)CSc2ccc3nnc(-c4cccnc4)n3n2)c1 do in these assays?
RTF Ca sens act: 4; LANA-H2A inh: 13*; RTF Ca sens inh: -14; C-LANA FP: 5; eLon inh: -5; Keap1-Nrf2 PPI: 6

What do the screens show for `Nc1ccc(C#Cc2ccc3c(=O)c4ccccc4oc3c2)cc1`?
RTF Ca sens act: 3; LANA-H2A inh: 0; RTF Ca sens inh: -10; C-LANA FP: 0; eLon inh: -21; Keap1-Nrf2 PPI: -8

Results for O=C(Nn1cnnc1)c1ccc(Cl)cc1 ?
RTF Ca sens act: -6; LANA-H2A inh: -6; RTF Ca sens inh: 5; C-LANA FP: -2; eLon inh: -4; Keap1-Nrf2 PPI: -4

What do the screens show for `O=C(CCS(=O)(=O)c1ccc(Cl)cc1)Nc1ccc(N2CCOCC2)cc1`?
RTF Ca sens act: -3; LANA-H2A inh: -2; RTF Ca sens inh: -12; C-LANA FP: 0; eLon inh: -7; Keap1-Nrf2 PPI: 2

What do the screens show for `CCN(CC)CCCN1C(=O)C(=O)/C(=C(/O)c2ccccc2)C1c1cc(OC)ccc1OC` (stereo unspecified)?
RTF Ca sens act: 7; LANA-H2A inh: 17*; RTF Ca sens inh: -19; C-LANA FP: 1; eLon inh: -2; Keap1-Nrf2 PPI: -3

What do the screens show for `COc1cccc(-n2cc(C(=O)NCCCOC(C)C)c3ccccc3c2=O)c1`?
RTF Ca sens act: -2; LANA-H2A inh: -1; RTF Ca sens inh: 4; C-LANA FP: 120*; eLon inh: -6; Keap1-Nrf2 PPI: -6

Results for COc1ccc(C2C(C(=O)c3cccs3)=C(O)C(=O)N2c2nnc(C)s2)cc1OC (stereo unspecified) ?
RTF Ca sens act: 80*; LANA-H2A inh: 11; RTF Ca sens inh: -71; C-LANA FP: 42; eLon inh: 38*; Keap1-Nrf2 PPI: inconclusive

How did CCN1/C(=C/C(C)=O)Sc2ccc(OC)cc21 do in these assays?
RTF Ca sens act: 0; LANA-H2A inh: 1; RTF Ca sens inh: 4; C-LANA FP: -2; eLon inh: -2; Keap1-Nrf2 PPI: 0

Results for O=C(CC1C(=O)NCCN1Cc1cccc(F)c1)NCCCOc1cccnc1 (stereo unspecified) ?
RTF Ca sens act: -4; LANA-H2A inh: 8; RTF Ca sens inh: -2; C-LANA FP: 2; eLon inh: 3; Keap1-Nrf2 PPI: 1

Results for O=C(NNC(=O)C1CCCN(c2ncccn2)C1)c1ccncc1 (stereo unspecified) ?
RTF Ca sens act: -9; LANA-H2A inh: 12*; RTF Ca sens inh: 4; C-LANA FP: 1; eLon inh: 3; Keap1-Nrf2 PPI: -3

What do the screens show for `O=C(/C=C/Nc1ccc(S(=O)(=O)Nc2ncccn2)cc1)c1ccc2ccccc2c1`?
RTF Ca sens act: -6; LANA-H2A inh: -1; RTF Ca sens inh: 5; C-LANA FP: 4; eLon inh: -2; Keap1-Nrf2 PPI: 0

How did CC1Cc2ccccc2N1C(=O)CSc1ncccn1 (stereo unspecified) do in these assays?
RTF Ca sens act: 2; LANA-H2A inh: 30*; RTF Ca sens inh: 3; C-LANA FP: -2; eLon inh: -6; Keap1-Nrf2 PPI: 0

How did Cc1ccc(NC(=O)CN(C)C(=O)C(c2ccccc2)c2ccccc2)cc1 do in these assays?
RTF Ca sens act: -2; LANA-H2A inh: 0; RTF Ca sens inh: 0; C-LANA FP: 0; eLon inh: -6; Keap1-Nrf2 PPI: 0

How did CCC(C)NC(=O)c1ccc(NS(=O)(=O)c2ccc3[nH]c(=O)[nH]c3c2)cc1 (stereo unspecified) do in these assays?
RTF Ca sens act: -4; LANA-H2A inh: 2; RTF Ca sens inh: -6; C-LANA FP: 0; eLon inh: 5; Keap1-Nrf2 PPI: -1

Results for C/C(=N/NC(=O)CNC(=O)Cc1ccccc1)c1ccco1 ?
RTF Ca sens act: 39*; LANA-H2A inh: 1; RTF Ca sens inh: -4; C-LANA FP: 0; eLon inh: -5; Keap1-Nrf2 PPI: 6

How did Cc1ccc([C@@H]2[C@@H]3C(=O)N(c4ccccc4)C(=O)[C@@H]3[C@]3(C)C(=O)N(CC4CC4)CC(=O)N23)o1 do in these assays?
RTF Ca sens act: -10; LANA-H2A inh: 6; RTF Ca sens inh: -1; C-LANA FP: 1; eLon inh: 7; Keap1-Nrf2 PPI: -3

How did CCN(CC)c1ccc(C2=NNC(=O)CC2C)cc1[N+](=O)[O-] (stereo unspecified) do in these assays?
RTF Ca sens act: -2; LANA-H2A inh: 20*; RTF Ca sens inh: -2; C-LANA FP: 0; eLon inh: 3; Keap1-Nrf2 PPI: 1

Results for COc1cc(N2CCCC2)c(OC)cc1/C=C1/NC(=S)NC1=O ?
RTF Ca sens act: 79*; LANA-H2A inh: -7; RTF Ca sens inh: -83; C-LANA FP: -3; eLon inh: inactive; Keap1-Nrf2 PPI: -4

Results for O=C(NCc1ccccc1)c1cccc(COc2ccc3c(c2)CCC3)c1 ?
RTF Ca sens act: 1; LANA-H2A inh: 4; RTF Ca sens inh: -9; C-LANA FP: 0; eLon inh: 3; Keap1-Nrf2 PPI: -1

Results for COc1ccc(-n2c(CNC(=O)COc3ccc(Cl)cc3Cl)n[nH]c2=S)cc1 ?
RTF Ca sens act: 7; LANA-H2A inh: -4; RTF Ca sens inh: -18; C-LANA FP: -1; eLon inh: 3; Keap1-Nrf2 PPI: -5

Screening data as filed in PubChem BioAssay.
